Data from article PMC4552634, “A New Set of Chemical Starting Points with Plasmodium falciparum Transmission-Blocking Potential for Antimalarial Drug Discovery” (PLoS ONE, 2015).
The campaign covered roughly 13,000 compounds. About 3,200 (25%) showed an effect of 50% or more. The list shows a part of the results.

system: P. falciparum stage V gametocytes; design: BacTiter-Glo ATP luminescence viability of purified stage V gametocytes in 384-well plates, per cent inhibition versus DMSO; settings: 48 h, 5 µM; inhibitor

SMILES	% Inhibition [%]
COc1cc(F)c2ncc(Cl)c(CCN3CCC(NCc4ccc5c(c4)NC(=O)CS5)CC3)c2c1 [TCMDC-135620]	12.4
CC(C)c1ccc(NC(=O)c2ccc(CN3CCCN(Cc4cccc(O)c4)CC3)cc2)cc1 [TCMDC-136419]	-24.98
COc1ccc(-c2ccc(NC(=O)c3ccc(C#N)cc3)cc2)cc1CN(C)CCO [TCMDC-132521]	28.66
COc1ccc(CN(C)CCCc2ccc(NC(=O)c3cc4ccccc4[nH]3)cc2)cc1OC [TCMDC-131855]	-11.14
N#Cc1cccc(CN(Cc2ccc(Cl)c(Cl)c2)S(=O)(=O)c2cccc([N+](=O)[O-])c2)c1 [TCMDC-141594]	51.09
CCc1cn(CCS(C)(=O)=O)c2ccc(C(=O)N[C@@H](Cc3ccccc3)[C@H](O)CNC(C)(C)CCCC(C)C)cc12 [TCMDC-135268]	68.72
Cc1cnc(C(=O)Nc2cccc(-c3ccc(-c4nc5ccc(F)cc5[nH]4)cc3)c2)cn1 [TCMDC-137029]	23.15
COc1cccc(Nc2nc(C)cc(NC3CCN(Cc4ccccc4)CC3)n2)c1 [TCMDC-134022]	-46.19
COc1cccc2cc(C(=O)N[C@@H](CC(C)C)C(=O)Nc3cc(F)ccc3Br)oc12 [TCMDC-135547]	2.093
O=c1cc(N2CCCNCC2)c(Cl)nn1Cc1ccc(NS(=O)(=O)c2ccc(Oc3ccccc3)cc2)cc1 [TCMDC-141692]	2.781
Cc1cc(NCCCCCCCCNc2cc(C)nc3ccccc23)c2ccccc2n1 [TCMDC-137746]	113.6
Clc1cccc(C=NNc2ccnc3ccccc23)c1 [TCMDC-142057]	-48.21
CN(c1ccc(NC(=O)Nc2cc(C(F)(F)F)ccc2F)cc1)c1ccnc(NCCN2CCCC2)n1 [TCMDC-141635]	83.6
NCc1cccc(-c2ccc3ccnc(N)c3c2)c1 [TCMDC-136889]	55.02
O=C(NCCN1CCCC1)c1cccc(-c2ccc(-c3nc4ccc(C(F)(F)F)cc4[nH]3)cc2)c1 [TCMDC-132322]	-42.59
COc1cc(-c2[nH]c(-c3ccc(OCCN(C)C)cc3)cc2-c2ccncc2)ccc1Cl [TCMDC-141225]	-13.45
Oc1c(Cl)cc(-c2ccccc2)cc1CNC1CCCCC1 [TCMDC-137170]	-21.36
CC(=O)Nc1ccc(C(=O)N2CCN(c3ccnc4cc(Cl)ccc34)CC2)cc1 [TCMDC-133574]	-9.196
CCOC(=O)c1c[nH]c2c(ccc3ccccc32)c1=O [TCMDC-123857]	33.13
N#Cc1ccccc1C(=O)N(Cc1cncn1Cc1cccc(F)c1)CC1CC1 [TCMDC-132459]	-1.299
O=C(Nc1cccc(F)c1)N1CCC(NS(=O)(=O)c2ccc(Br)cc2)CC1 [TCMDC-139438]	2.418
C=C(C)Cn1cc(C2CCN(CCN3CCC(CNC(=O)c4ccc(-c5ccc(C#N)cc5)cc4)CC3)CC2)c2ccccc21 [TCMDC-138854]	103.5
NCCCNc1nc(Nc2ccc(C(F)(F)F)cc2F)c2c(=O)[nH]ccc2n1 [TCMDC-135056]	108.1

SMILES	% Inhibition [%]
CN(C)Cc1ccc(CN2CCN(CCOc3ccc(-c4ccc(Cl)cc4)cc3)CC2)o1 [TCMDC-138673]	36.52
COc1cc(OC)cc(-c2nn(-c3ccc([N+](=O)[O-])cc3C#N)c(=S)n2Cc2ccco2)c1 [TCMDC-134715]	75.07
O=C(/C=C/c1cccc(Cl)c1)Nc1ccc2nc(CN3CCCC3)ccc2c1 [TCMDC-135628]	-49.28
CCN(CCCN1CCCCC1)c1cc(C)nc(Nc2ccc(C(C)C)cc2)n1 [TCMDC-132454]	-8.614
CCOc1cc(C(=O)N[C@@H](Cc2ccccc2)[C@H](O)CNCc2cc(OC)cc(OC)c2)cc(N2CCCCS2(=O)=O)c1 [TCMDC-134524]	22.64
CCCC(C)NC(=O)[C@H](CC1CCCCC1)NC(=O)c1ccc(O)c(-c2cccc(C(F)(F)F)c2)c1 (stereo partly drawn) [TCMDC-140808]	13.25
Cc1ccnc(NC(c2cccc(Cl)c2Cl)c2ccc3cccnc3c2O)c1 (stereo not drawn) [TCMDC-123997]	94.28
Cc1ccc(C2CCN(CCCCNC(=O)c3ccc(-c4ccc(C#N)cc4)cc3)CC2)c(O)c1 [TCMDC-138658]	-70.86
COC(=O)c1cccc(NC(=O)NC2CCN(c3ccnc(Nc4ccc(OC)cc4)n3)C2)c1 (stereo not shown) [TCMDC-133618]	-6.04
COc1cccc(-c2nn(C)c3sc(C(=O)Nc4cccnc4)cc23)c1 [TCMDC-123584]	-55.35
CN(C)CCCOC(=O)c1cc2cc(-c3ccccc3)ccc2n1S(=O)(=O)Cc1ccccc1 [TCMDC-139121]	46.9
Cc1ccc(Nc2nc(C)cc(NC3CCCC3)n2)cc1 [TCMDC-133470]	43.93
CCCc1ccccc1OCC(O)CN(C1CCCC1)C1CCCC1 (stereo not shown) [TCMDC-131423]	-5.815
O=C(/C=C/c1ccc(Cl)c(Cl)c1)NCc1ccc(CN2CCC(c3c[nH]c4ccccc34)CC2)cc1 [TCMDC-139405]	-66.38
CCOc1ccc(Br)cc1/C=C/C(=O)Nc1ccc2c(c1)CN(C)CCC2 [TCMDC-133944]	3.1
N#Cc1cccc(C(=O)Nc2ccc(-c3nc4ccccc4[nH]3)cc2)c1 [TCMDC-124812]	70.91
O=C(Nc1nc(-c2ccccn2)cs1)c1ccc(Br)s1 [TCMDC-123868]	65.77
Nc1ncc(-c2ccc3[nH]ccc3c2)c2ccc(-c3ccncc3)cc12 [TCMDC-133396]	22.16
CC(=O)Nc1ccc(C2NC(=O)NC(c3ccccc3)=C2c2nc3ccccc3s2)cc1 (stereo not shown) [TCMDC-124535]	-96.89
COc1ccc(C2CC(=O)C3=C(C2)NC(C)=C(C(=O)OC2CCCC2)C3c2ccc(O)cc2)cc1OC (stereo not shown) [TCMDC-125626]	11.61
CC(C)(C)OC(=O)N1CCN(c2ccccc2NC(=O)c2cccc(C(F)(F)F)c2Oc2ccc(F)cc2)CC1 [TCMDC-140951]	-16.31
Nc1nc(N)c2c(Oc3cccnc3)cccc2n1 [TCMDC-137990]	-4.996
N#Cc1ccc2c(c1)CCN(CCC1CCC(NC(=O)/C=C/c3cc(Br)cs3)CC1)CC2 (stereo not shown) [TCMDC-139841]	-33.15

SMILES	% Inhibition [%]
Cc1cc(OCCCN=C(N)c2ccc3ccccc3c2)c(C(C)C)cc1Cl [TCMDC-137527]	57.09
Cc1cc(N2CCNCC2)c2cc(NC(=O)Nc3ccc(Cl)c(Cl)c3)ccc2n1 [TCMDC-139533]	55.92
Cc1cc(N[C@@H](CC(C)C)C(=O)Nc2ccccc2)nc(NCC2CCCCC2)n1 [TCMDC-134921]	-51.59
COc1ccc(C(=O)C2CC2CN2CC=C(c3c[nH]c4ccc(OC)nc34)CC2)cc1 (stereo not shown) [TCMDC-136873]	84.74
Cc1ccc(Nc2nc3cc(Nc4ccnc(Nc5ccc(CS(C)(=O)=O)cc5)n4)ccc3o2)cc1 [TCMDC-141799]	11.69
COC(=O)c1cccc(NC(=O)NC2CCN(c3ccnc(Nc4ccc(F)cc4)n3)C2)c1 (stereo not shown) [TCMDC-133606]	-36.49
CC(=O)Nc1cccc(C(=O)Nc2cccc(-c3ccc(-c4nc5cc(C(F)(F)F)ccc5[nH]4)s3)c2)c1 [TCMDC-132138]	13.04
CSc1ccc(CN2CCC(NC(=O)c3ccc(-c4cccc(C(F)(F)F)c4)s3)CC2)cc1 [TCMDC-134340]	5.591
COc1ccc(CCNc2ccnc3cc(Cl)ccc23)cc1OC [TCMDC-138550]	-32.91
COc1cccc(-c2ccc3c(-c4ccc(F)cc4)cnc(N)c3c2)c1 [TCMDC-134514]	40.73
CCCNCc1ccc(-c2ccc(CN(Cc3ccc4c(c3)OCO4)C(=O)[C@H]3CCCO3)cc2)nc1 [TCMDC-141531]	105.6
CCN(CC)CCNc1nccc(N(C)c2ccc(NC(=O)Nc3cc(C(F)(F)F)ccc3F)cc2)n1 [TCMDC-141632]	74.5
O=C(NC1CCC(CN2CCC(c3c[nH]c4ccccc34)CC2)CC1)c1cc(-c2ccc(F)cc2F)ccc1O (stereo not shown) [TCMDC-139894]	-31.8
COc1ccc(CCN(C)CCc2ccc(NC(=O)c3cccc4c(=O)c5ccccc5sc34)cc2)cc1 [TCMDC-131965]	45.76
Cc1nnc2sc(-c3cccc(NC(=O)c4ccc(N5CCCCC5)c([N+](=O)[O-])c4)c3)nn12 [TCMDC-125211]	2.608
Fc1cccc(C=NNc2ccnc3ccccc23)c1 [TCMDC-142058]	-35.92
CCCCCCc1cnc2nc(N)nc(N)c2c1C [TCMDC-138065]	8.256
CC(C)(C)c1ccccc1OC(=O)c1ccccc1 [TCMDC-123936]	-15.9
COc1ccc(CCNCc2cc3c(C(C)(C)C)nn(-c4ccc(Cl)cc4)c3[nH]c2=O)cc1OC [TCMDC-125351]	40.9
NC(=O)c1cccc(C(=O)Nc2cccc(-c3csc(-c4nc5ccccc5[nH]4)c3)c2)c1 [TCMDC-132399]	-9.606
COc1ccc2ncc(F)c(CCN3CC4CCCC4(CNCc4ccc5c(n4)NC(=O)CS5)C3)c2n1 (stereo not shown) [TCMDC-136065]	28.02
